# PubChem BioAssay (NCI)
# The panel holds about 83,000 compounds, 20% with a hit somewhere; the sample as a whole holds those more often.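 Negative percent growth values reflect cell death: -40 means 40% of the cells present at the start died, and -100 means all died.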 A number with no mark means an inactive call. Active and inactive are the calls of the source. The calls were made as follows: active = growth percent below 10; inactive = the rest.
# Tests used:
# Assay in all cases: NCI-60 one-dose screen, 48 h (100 = growth as untreated, 0 = no growth, -100 = all killed)
# Conditions in all cases: 10 µM unless noted
# NCI-H23 lung = test system: NCI-H23 lung
# NCI-H226 lung = test system: NCI-H226 lung
# NCI-H322M lung = test system: NCI-H322M lung
# HOP-62 NSCLC = test system: HOP-62 NSCLC
# NCI-H460 lung = test system: NCI-H460 lung
# HOP-92 NSCLC = test system: HOP-92 NSCLC
# NCI-H522 lung = test system: NCI-H522 lung
# A549/ATCC NSCLC = test system: A549/ATCC NSCLC
# 786-0 renal = test system: 786-0 renal
# COLO 205 colon = test system: COLO 205 colon
Structure (SMILES),growth (NCI-H23 lung),growth (NCI-H226 lung),growth (NCI-H322M lung),growth (HOP-62 NSCLC),growth (NCI-H460 lung),growth (HOP-92 NSCLC),growth (NCI-H522 lung),growth (A549/ATCC NSCLC),growth (786-0 renal),growth (COLO 205 colon)
Cc1cc2c(cc1C)N(C(=O)CCl)CC(=O)N2,55.7%,33.1%,95%,73.4%,88.7%,93.4%,-81.7% (active),88.1%,51.2%,-95.6% (active)
Cc1ccc2nc(NC(=O)CSc3nc(-c4ccccc4)c(C#N)c4nnnn34)sc2c1,103%,94.7%,108%,97.4%,104%,106%,89.4%,104%,114%,121%
CN(CCCNC(=O)CCOCCOCCOCCNC(=O)Cc1ccc2ccc3cccc4ccc1c2c34)CCCNc1cc(-c2ccc3ccccc3c2)nc2ccccc12,-82.9% (active),-47.1% (active),-88.4% (active),-90.4% (active),-82.6% (active),-88.2% (active),-59% (active),-33.9% (active),-85.6% (active),-87.7% (active)
CCCCCCCC/C=C\CCCCCCCCOc1ccc(CC(=O)NCC[N+]2(C)CCOCC2)cc1,78.9%,71.1%,88.1%,30.7%,54.9%,66.5%,69.5%,88.7%,67.7%,-14.8% (active)
COc1ccc(/C=C/c2ccc3ccccc3n2)c(OC)c1,74.3%,86.1%,75.4%,74.4%,75.5%,46.8%,72.5%,79.6%,96.1%,85.9%
Cc1ccc2nc(-c3ccc(C(=O)NNC(=S)Nc4ccccc4)cc3)[nH]c2c1,91.5%,92.7%,99.7%,95.3%,94.4%,99.8%,95%,101%,94.8%,119%
CCCCCCCCCCCCCOC(=O)c1c(C)[nH]c(/C=C2\N=C(c3ccc[nH]3)C=C2OC)c1C,31.4%,-38.1% (active),32.7%,30.1%,16.1%,-6.46% (active),5.93% (active),-4.51% (active),22.3%,7.58% (active)
O=C(CCCCCCN1CC(=O)N2[C@H](c3ccc(Cl)cc3)c3[nH]c4ccccc4c3C[C@@H]2C1=O)NO,60.2%,84.1%,64.1%,61.9%,54.2%,44.4%,32.8%,90.1%,92.9%,57.3%
C/C(=N\O)[C@@H]1CC[C@]2(CO)CC[C@]3(C)[C@H](CC[C@@H]4[C@@]5(C)CCCNC(C)(C)[C@@H]5CC[C@]43C)[C@@H]12,89.6%,92.6%,94.2%,90%,72.6%,65.6%,90%,76.6%,92.3%,81%
Cc1c2ccncc2c(C)c2c1c1cc(CO)ccc1n2C,6.65% (active),-49.2% (active),3.23% (active),-19.6% (active),-35.4% (active),-5.78% (active),21.1%,2.79% (active),1.95% (active),-39% (active)
CN(C)CCCC1(c2ccc(F)cc2)OCc2cc(-c3cc4ccccc4s3)ccc21 (stereo not given),76.8%,67.9%,56.8%,-65.8% (active),-78.1% (active),26.8%,-9.87% (active),-67.1% (active),57.8%,-65.6% (active)
COc1ccc2c(c1)c(-c1nc(-c3c[nH]c4ncccc34)cs1)cn2CCO,62.5%,36.5%,47.6%,53.7%,46.3%,48.6%,36.8%,66.9%,59.5%,56.9%
CCSc1oc(C)nc1[P+](c1ccccc1)(c1ccccc1)c1ccccc1,20.6%,57.9%,77%,21.3%,16.8%,25.3%,24.8%,23.2%,56.6%,-7.48% (active)
CCOC(=O)CC1CSC(Nc2ccccc2)=N1 (stereo not given),98%,105%,96.5%,100%,109%,120%,94.9%,95.3%,98.7%,125%
O=C1C(Nc2ccccn2)=C(I)C(=O)c2ncccc21,-35.1% (active),33%,-31.2% (active),-72.5% (active),-61.4% (active),-2.25% (active),-63.1% (active),-48.8% (active),-22.9% (active),49.2%
Oc1c(CN2CCOCC2)cc(COCc2ccccc2)c2cccnc12,39.1%,43.4%,14.7%,10.7%,16.1%,62.4%,4.41% (active),26.5%,32.6%,62.8%
C=CCC(CCCC)(C(=O)OCC)C(=O)OCC,98.8%,106%,109%,111%,117%,96.2%,94%,103%,94.9%,111%
Cc1nc2cc(O)c(O)cc2cc1Oc1ccc(NC(=O)Nc2ccc(Cl)c(Cl)c2)cc1,62.8%,38.3%,94%,35.7%,62.1%,37.5%,1.87% (active),50.5%,103%,34.7%
CCN1C(=O)N(CC)C2C1NN=c1s/c(=C\c3cnc(C)n3C)c(=O)n12 (stereo not given),38.1%,53.3%,29.6%,34.4%,4.44% (active),43%,-14.4% (active),15.8%,28.4%,14.5%
CCCn1nc(C(=O)N(C)Cc2ccccc2)c2c1CCC(N1CCc3ccccc31)C2 (stereo not given),97.9%,97.9%,101%,103%,112%,90.7%,86.5%,93%,95.2%,117%
COc1ccc(/C=C(/c2ccccc2)[N+](=O)[O-])c(OC)c1,21.1%,59.9%,46.1%,4.17% (active),2.72% (active),-25.4% (active),-13.2% (active),7.88% (active),-66.1% (active),-26.9% (active)
CCOC(=O)C(Cc1ccc(OC)cc1)C(=O)OCC,17.6%,65.9%,36.3%,52.8%,30.4%,-1.28% (active),25%,51.7%,39.3%,71.6%
